In PubChem BioAssay AID588342 (National Center for Advancing Translational Sciences (NCATS), 2011):
Hit rate of the full screen: of about 360,000 compounds, about 25,000 (6.9%) were called active. Inconclusive results (about 9%) are left out. The sample holds actives, similar compounds and a random draw of the others, so the mix is not that of the screen. Unmarked numbers belong to inactive results. The call rests on the fitted dose curve; in most records, active means well fitted inhibition curve with a large enough effect; inconclusive means small, poorly fitted or top-dose-only effect; inactive means flat fitted curve, though single readings scatter.

These compounds were tested against Luciferin 4-monooxygenase (Photinus pyralis) (UniProt P08659) (assay: qHTS profiling assay for firefly luciferase inhibitor/activator using purifed enzyme and Km concentrations of substrates (counterscreen for miR-21 project)). Details: purified FLuc, luminescence inhibition; series mostly up to 57.5 µM; activity change, negative = inhibition: at the top concentration.
Method in brief: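 Purified P. pyralis luciferase, 10 nM final, with Km-level 10 uM D-luciferin and 10 uM ATP in 50 mM Tris acetate pH 7.5, 10 mM Mg acetate, 0.01% Tween-20, 0.05% BSA; 6-point qHTS titration about 60 µM downward; luminescence read.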
Further: nearly all actives have a fitted effect of over 55% in size.
Potency means the concentration at half of the fitted maximal effect.
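Wherever activity change, negative = inhibition is given: plate controls were vehicle for no effect and reference inhibitor for full effect.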

Sequence of Luciferin 4-monooxygenase (Photinus pyralis) (P08659 whole entry, looked up): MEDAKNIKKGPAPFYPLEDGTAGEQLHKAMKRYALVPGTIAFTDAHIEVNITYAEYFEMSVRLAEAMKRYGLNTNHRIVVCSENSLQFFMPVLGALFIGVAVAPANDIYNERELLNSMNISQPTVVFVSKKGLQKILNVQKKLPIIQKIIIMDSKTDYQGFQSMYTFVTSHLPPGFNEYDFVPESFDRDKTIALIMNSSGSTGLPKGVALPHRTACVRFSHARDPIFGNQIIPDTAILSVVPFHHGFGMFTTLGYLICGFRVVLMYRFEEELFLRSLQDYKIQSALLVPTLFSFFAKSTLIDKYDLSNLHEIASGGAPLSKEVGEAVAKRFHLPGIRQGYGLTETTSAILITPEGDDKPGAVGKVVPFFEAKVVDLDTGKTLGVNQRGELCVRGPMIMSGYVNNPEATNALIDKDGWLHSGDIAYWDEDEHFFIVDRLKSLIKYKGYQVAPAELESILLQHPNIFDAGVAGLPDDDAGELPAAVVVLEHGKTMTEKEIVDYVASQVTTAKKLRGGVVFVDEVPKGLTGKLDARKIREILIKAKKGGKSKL

SMILES | activity change, negative = inhibition [%] | Potency
COC(=O)c1ccc(C)c(NC(=O)C2CC(=O)N(C3CCCC(C)C3C)C2)c1 (stereo unspecified) | 2.82 | 
COc1ccc(C)cc1Nc1nc(C)nc2c1oc1ccccc12 | 1.78 | 
Nc1c(C(=O)O)cnn1-c1ccccc1 | -3.2 | 
COc1cc(C(=O)Nc2ncccc2C)ccc1OCC(=O)N1CCOCC1 | 3.05 | 
CCOC(=O)c1cc(C(C)C)sc1NC(=O)COC(=O)c1nccnc1N | 12.3 | 
COCCCNC(NC(=O)c1ccc(OC)cc1)C(Cl)(Cl)Cl (stereo unspecified) | -0.556 | 
CCOC(=O)N1CCN(Cc2nnc(-c3ccccc3Cl)o2)CC1 | 1.04 | 
CCOCc1nnc(NC(=O)CSc2ccc(C)cc2)s1 | 2.73 | 
Cc1ccc(C)c(OCC(=O)N2CCN(C(=O)c3ccco3)CC2)c1 | -0.911 | 
O=C(NCCN1CCOCC1)c1cccc(S(=O)(=O)Nc2ccc(F)cc2)c1 | 3.82 | 
CCn1c(=O)c2cc(C(=O)NCCc3ccc(Cl)cc3)sc2c2ccccc21 | -6.83 | 
O=C(Nc1ccccc1-c1ccccc1)c1cccs1 | 5.07 | 
COc1ccc(/C=C2\SC(=O)N(CCC(=O)NC3CCS(=O)(=O)C3)C2=O)cc1 (stereo unspecified) |  | 10.7 µM (active)
COc1ccc(/C(C)=N/Nc2cc(C(F)(F)F)ccc2Cl)c(OC)c1 | 3.38 | 
CSc1nccc(NC(=O)c2ccc(C(C)(C)C)cc2)n1 |  | 1.9 µM (active)
COc1ccc(C(=O)OC(C)C(=O)NC2CCCC2)cc1S(=O)(=O)N1CCOCC1 (stereo unspecified) | 0.5 | 
CCCCSc1nnc2c(n1)OC=Nc1ccccc1-2 |  | 23.9 µM (active)
Cc1nc(C(=O)Nc2ccc(Cl)cc2)sc1C1(C)CC(c2ccccc2)=NO1 (stereo unspecified) | -0.924 | 
COc1ccccc1-n1c(-c2ccc(C)cc2)cn2c3c(=O)n(C)c(=O)n(C)c3nc12 | -2.65 | 
Cc1cccc(C(=O)OCC(=O)Nc2ccc(F)cc2)c1 | -4.32 | 
Cc1cccc(N2CCN(C(=O)c3cc4c(=O)oc5ccccc5c4s3)CC2C)c1 (stereo unspecified) | -0.651 | 
O=C(C1COc2ccccc2O1)N(Cc1cccnc1)c1nc2c(F)cc(F)cc2s1 (stereo unspecified) | -10.3 | 
COc1ccccc1OCCCn1c(-c2ccc(Cl)cc2)nc2ccccc2c1=O | 1.48 | 
CC1CC(C)CN(C/C=C/c2ccccc2[N+](=O)[O-])C1 (stereo unspecified) | 5.73 | 
C=CCN1CCN(C(=O)CCCc2ccccc2)CC1 |  | 2.13 µM (active)
COc1cc(CN(C(=O)c2ccccc2Br)c2ccccn2)cc(OC)c1OC | 7.3 | 

SMILES | activity change, negative = inhibition [%] | Potency
Cc1ccc2c(=O)c(C(=O)c3cccc(Cl)c3)cn(CC(=O)NCc3ccccc3)c2n1 | -1.16 | 
COc1ccccc1/C=C/C(=O)NC(=S)N1CCOCC1 |  | 12 µM (active)
COc1ccc(-c2nn(-c3ccccc3)cc2/C=N/Nc2ccccn2)cc1OC |  | 10.7 µM (active)
CCOC(=O)c1c(-c2ccc(OC)cc2)oc2ccc(OCc3ccc(C(=O)OC)cc3)cc12 | 3.13 | 
COc1ccc(-c2nc3ccc(C(=O)NCc4ccc(C)cc4)cc3nc2-c2ccc(OC)cc2)cc1 | -3.49 | 
O=[N+]([O-])c1ccc2oc(-c3cccc(O)c3)nc2c1 |  | 2.13 µM (active)
COC(=O)c1ccc(NCC(=O)N2CCCCCC2)cc1 | -11.5 | 
Cc1cccc(N2CCN(c3c(CN4CCCC4)c(=O)oc4ccccc34)CC2)c1C | -0.54 | 
COc1cc(C(=O)OCC(=O)NC23CC4CC(CC(C4)C2)C3)cc(OC)c1OC | -0.412 | 
O=C(COC(=O)c1c2c(nc3ccccc13)CCCC2)c1ccc(Br)s1 |  | 15.1 µM (active)
Cc1ccc(NC(=O)Nc2sc3nc4n(c(=O)c3c2C)CCC(C)CC4)c(Cl)c1 (stereo unspecified) | 2.26 | 
NS(=O)(=O)c1cc(C(=O)NCCOc2ccccc2)c(Cl)cc1Cl | -0.907 | 
C[C@H](NC(=O)c1ccccc1Cl)C(=O)OCC(=O)N1CCN(c2ccccc2)CC1 | 1.68 | 
COc1ccc(N2CCN(c3cc(C)nc4nncn34)CC2)cc1 | -7.53 | 
O=C(NCC1CCCO1)/C(=C\c1ccco1)NC(=O)c1ccccc1 (stereo unspecified) | -2.53 | 
O=c1c2ccccc2nc(N/N=C/c2ccccc2)n1O |  | 1.51 µM (active)
COc1cccc(CNC(=O)COC(=O)CN2C(=O)NC3(CCCCC3C)C2=O)c1 (stereo unspecified) | -1.62 | 
Cc1cccc(C)c1NC(=O)CNC(=O)C1CCCC1 | 4.17 | 
CC(C)(C)c1ccc(NC(=O)NCc2ccco2)cc1 |  | 23.9 µM (active)
c1ccc(Nc2nc(-c3ccncc3)cs2)nc1 |  | 4.78 µM (active)
COc1ccc(CCNC(=O)C(=O)NCC(c2ccco2)S(=O)(=O)c2cccs2)cc1OC (stereo unspecified) | 6.4 | 
COc1ccccc1NC(=O)c1cc(S(=O)(=O)NCCc2ccccc2)ccc1F | -0.596 | 
CC(=O)Nc1ccc(NC(=O)CSc2nnc3c4cc(Br)ccc4n(C)c3n2)cc1 | 0.306 | 
CCOC(=O)c1ccc(NC(=S)N2CCCC2)cc1 | -8.94 | 
O=C(CN1C(=O)S/C(=C\c2ccccc2F)C1=O)NCCCn1ccnc1 | -17.9 | 
Cc1ccc(NC(=O)Nc2cccnc2)cc1 |  | 10.7 µM (active)

SMILES | activity change, negative = inhibition [%] | Potency
CN(C)c1nc(NN)nc(Nc2ccc(F)cc2)n1 | 2.45 | 
O=C(Cn1nc(Cc2cccnc2)c2ccccc2c1=O)N1CCN(c2ccccc2F)CC1 | -2.35 | 
Oc1c(C(c2ccccc2Cl)N2CCOCC2)sc2nc(-c3ccco3)nn12 (stereo unspecified) | -18.7 | 
CCOc1ccc2nc(/N=C/c3nc(-c4ccccc4)oc3O)sc2c1 | 2.17 | 
CC1=C(c2ccc(C)c(C)c2)S(=O)(=O)NC1=NCc1ccccc1Cl | 1.46 | 
Cc1cc([N+](=O)[O-])c(-c2ccc(/C=N/n3cnnc3)o2)cc1Cl | 0.263 | 
COc1cc([N+](=O)[O-])ccc1NC(=O)COC(=O)CCOc1ccc(C)cc1 | -1.29 | 
COc1ccc(C)cc1NC(=O)Nc1ccccc1SC | -11.6 | 
CCCN(CCC)C(=O)C(Cc1ccccc1)NS(=O)(=O)c1ccc2c(c1)c(=O)n(C)c(=O)n2C (stereo unspecified) | -0.122 | 
CN(C)c1nnnn1-c1ccc(Cl)cc1 | -2.83 | 
COc1ccc(OCCCC(=O)Nc2cccc(S(=O)(=O)N3CCCCCC3)c2)cc1 | -12.1 | 
CCCCN(CCCNC(=O)c1cc(Nc2ccccc2OC)nc2ccccc12)c1ccccc1 | -5.87 | 
COc1ccc(CNC(=O)CNC(=O)c2sc3ccccc3c2Cl)cc1OC | -0.179 | 
COCCN(C(=O)CCC(=O)Nc1ccccn1)C(C(=O)NCCC(C)C)c1ccc(OC)cc1 (stereo unspecified) | -1.3 | 
CCCN(C(=O)Cn1ncc2c([nH]c3ccc(C)cc32)c1=O)c1ccccc1C | -6.95 | 
CCCN(C(=O)Cn1cc(S(=O)(=O)N2CCN(c3ccccc3F)CC2)c2ccccc2c1=O)c1cccc(C)c1 | 0.802 | 
COc1ccc(C(=O)NC2=NCCS2)c(OC)c1 |  | 6.01 µM (active)
O=C(NCC(=O)N(Cc1cccs1)C(C(=O)NC1CCCCC1)c1ccco1)c1cccs1 (stereo unspecified) | 0.0391 | 
Cc1cccc(NC(=O)Cn2cc(S(=O)(=O)Cc3ccccc3Cl)c3ccccc32)c1 | -16.8 | 
Cc1ccccc1NC(=O)Cc1nc(COC(=O)c2cccnc2Cl)cs1 | 5.2 | 
O=C1/C(=C/c2cccs2)CCC1C1CCCC1 (stereo unspecified) |  | 3.38 µM (active)
O=C(N/N=C\c1ccc(Br)cc1)c1ccc(Cn2cccn2)o1 |  | 12 µM (active)
CCOC(=O)c1ccc(N2C(=O)c3n[nH]c(-c4ccco4)c3C2c2ccc(O)cc2)cc1 (stereo unspecified) | -11.5 | 
O=C(Nn1cnc2ccccc2c1=O)c1ccccc1 | 2.64 | 
Cc1oc(C)c2c(=O)cc(-c3ccc4c(c3)OCO4)cc(OC(=O)c3ccc(Cl)cc3)c12 | -12.7 | 
CCc1nn(CC(=O)NCC(C)c2ccccc2)c(=O)c2cc3occc3n12 (stereo unspecified) | -4.47 | 

SMILES | activity change, negative = inhibition [%] | Potency
O=C(/C=C/c1ccccc1)Nc1nnc(SCC(=O)c2ccc3ccccc3c2)s1 | -11.5 | 
COc1ccc(N2CCN(C(=O)COc3ccc4c(C)cc(=O)oc4c3)CC2)cc1 | 1.41 | 
COc1ccc(C(=O)Nc2ccc(F)cc2F)cc1 |  | 10.7 µM (active)
CCOC(=O)c1c(C)[nH]c(C(=O)OCC(=O)c2ccc(OC)cc2OC)c1C | -8.12 | 
O=C(CNC(=O)c1ccco1)OCC(=O)c1ccccc1 | -3.69 | 
COc1ccc(-n2ccn(CC(=O)Nc3ccc(C)c(C)c3)c(=O)c2=O)cc1OC | -7.6 | 
CCC(=O)N1CCc2cc(S(=O)(=O)NC(CC(C)C)C(=O)NCCc3cccc(C)c3)ccc21 (stereo unspecified) | -0.621 | 
O=S(=O)(Nc1ccc(-n2cnnn2)cc1)c1ccc(Cl)cc1 | 6.33 | 
CC(=O)c1c(C)[nH]c(C(=O)OCC(=O)Nc2c(C)n(C)n(-c3ccccc3)c2=O)c1C | -0.915 | 
COc1ccccc1N=Cc1c(O)c2ccccc2oc1=O |  | 1.9 µM (active)
CCOc1ccc(C2NC(=S)NC3=C2CCc2ccccc23)cc1 (stereo unspecified) |  | 21.3 µM (active)
O=C(Nc1ccccc1)N1CCN(C2c3ccccc3-c3ccccc32)CC1 | 6.12 | 
Cc1cccc(C)c1Nc1nnc(SCC(=O)Nc2sccc2C#N)s1 | -3.48 | 
O=C(Cc1nn[nH]n1)NCCC1=CCCCC1 | -0.697 | 
Cc1cccc(C(=O)Nc2ccc(-c3nc4ccccc4s3)c(C)c2)c1 |  | 2.69 µM (active)
CN1C(=O)c2ccccc2Sc2ccc(NC(=O)Cc3ccc(Cl)cc3)cc21 | -4.82 | 
CCN(CC)CCn1c(/N=C/c2cc(Br)ccc2O)nc2ccccc21 | 1.48 | 
COc1ccc(NS(=O)(=O)c2cc(NC(=O)COc3ccccc3F)ccc2OC)cc1 | -14.1 | 
O=C(COC(=O)c1n[nH]c2ccccc12)NCc1ccccc1 | -11.5 | 
Cc1ccc(NC(=O)c2cn3c4c(ccc(Cl)c4c2=O)OC(C)C3)cc1C (stereo unspecified) | 0.799 | 
CS/C(=C\C(=O)c1ccco1)Nc1ccccc1Cl |  | 3.79 µM (active)
COc1ccccc1C(=O)NNC(=O)CCN1C(=O)/C(=C\c2ccccc2)SC1=S | 2.85 | 
COc1ccc(CCNC(=O)CCCn2c(=O)c3ccccc3n(Cc3ccc(F)cc3Cl)c2=O)cc1OC | 1.56 | 
